Assay results reported in the OligoGym collection.

Each sequence was assayed against DSPP (assay: pooled miR-30 sensor sort-seq; sequence = guide strand). Details: shRNA.
Also: reference of the scale not given here.

Sequence	sensor-assay potency score (higher = more potent)
TTTGCTTTCTCTATGGTTGAGC	0.0105
TTGTCTGTACTGTTATTGCTTC	-0.739
TATCACTGTCATCATCTTCTGC	-0.312
TTTATCCTCTTTACCTTCGTTG	-0.331
TTCACTGCTATCACTGCTGTTG	-0.29
TATGTAGAAAAACTCTTCCCTC	-0.0837
TTTCTGAATTAGCATCATCATT	-1.5
TATGTTGACAACCTCTCCTTGT	0.37
TCTATCACCTTCATGCACCAGG	0.183
TTGGACAACAGCGACATCCTCA	0.0891
TTATTAGTGTCTGATGTGCTAT	-0.602
TACTTGAGGTCCATCTTCTTGG	-0.264
TTGCTATCACTGCTGTTGCTGC	-0.741
TTGTGTCTTGACATTGCCTTTG	-0.762
TATTCTTATCAGTATTTCCATT	-0.803
TTTCTCTTGCTGTTGATCTGAG	-0.329
TTGCTGCTGTCTGACTTGCTGT	-1.02
